Assay results taken from the OligoGym collection.

These sequences were tested against FLG (assay: pooled miR-30 sensor sort-seq; sequence = guide strand). Details: shRNA.
Also: reference of the scale not given here.

In order of falling sensor-assay potency score (higher = more potent):
1. TTTCATAATCATATACTCCTTC  0.805
2. TAGAGTCTGACTGTACAGGTGA  0.79
3. TTTATCATGATGACTGTGCTTT  0.582
4. ATTGTAACTAACACTTCCGTGC  0.359
5. TAATCTAGTATTTTCAGTCTTG  0.133
6. TTTACTTGAGTTATGATGGTTT  0.102
7. TTTTTTTGAATATTGCTTGAAA  -0.0278
8. TATGAGTAGGTGAATATCCTTT  -0.066
9. TTCTAATAGACTATCAGTGGTG  -0.268
10. TTTCTCTGCTTGCACTTCTGGA  -0.359
11. TTGATTGTTCCTCATTACGTGT  -0.377
12. AATTGTAACTAACACTTCCGTG  -0.414
13. TTGTCTGCTGACACTTCTGGAT  -0.488
14. TTGTCTGCTTGCACTTCTGGAT  -0.517
15. TTTGTCTGCTGACACTTCTGGA  -0.531
16. TCTATTGTTTCTTCTTTCCAGA  -0.556
17. TTTGTCTGCTTGCACTTCTGGA  -0.568
18. TAGACTCATAATATGCTTGAGC  -0.577
19. TTGTTCTGCTTGCACTTCTGGA  -0.702
20. TTTCTTCTAATAGACTATCAGT  -0.739
21. TAATCTGCACTACCATAGCTGC  -1.29
